# SARS 3CLpro inh: SARS-CoV 3CLpro protease inhibition; recombinant SARS-CoV 3CLpro, quenched FRET peptide cleavage; inhibition, % at 6 µM; AID 1706; actives 0.14% (n = 290,000); P0C6X7; in the data active means inhibition above about 12%
# Mtb FBA inh: inhibitors of M. tuberculosis fructose-bisphosphate aldolase | purified M. tuberculosis FBA, fluorescence read-out | inhibition, % at 1 µM | P9WQA3 | AID 588726 | actives 2.3% (n = 360,000); in the data active means inhibition above about 27%;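 further: 0% = vehicle and 100% = reference inhibitor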
# Target sequence (P9WQA3 whole entry, looked up): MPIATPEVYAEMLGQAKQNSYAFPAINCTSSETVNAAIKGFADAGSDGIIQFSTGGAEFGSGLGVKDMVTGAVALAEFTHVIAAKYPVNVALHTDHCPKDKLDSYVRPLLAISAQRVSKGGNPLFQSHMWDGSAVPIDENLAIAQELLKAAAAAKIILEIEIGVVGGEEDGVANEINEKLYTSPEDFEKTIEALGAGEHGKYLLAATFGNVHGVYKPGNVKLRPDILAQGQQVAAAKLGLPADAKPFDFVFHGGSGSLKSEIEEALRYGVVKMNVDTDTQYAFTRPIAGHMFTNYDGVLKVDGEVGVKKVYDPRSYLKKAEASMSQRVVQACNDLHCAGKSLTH
# Mtb BioA inh: blocks M. tuberculosis BioA enzyme activity | purified M. tuberculosis BioA enzyme, plate reader | inhibition, % at 9.99 µM | actives 0.096% (n = 360,000); in the data active means inhibition above about 40%
# GDH-TPI inh: inhibits GDH-TPI coupling enzymes, artifact for Mtb FBA screen; actives 1.2% (n = 360,000); AID 588335; inhibition, % at 4.8 µM; GDH-TPI coupled enzyme counterscreen, NADH absorbance; in the data active means inhibition above about 30%;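 further: 0% = DMSO wells and 100% = wells lacking the enzyme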
# FadD28 FP inh: inhibitors of Mycobacterium tuberculosis FadD28 bisubstrate binding. actives 0.22% (n = 360,000). inhibition, % at 12.5 µM. AID 588549. FadD28 bisubstrate probe binding, fluorescence polarization; in the data active means inhibition above about 8.5%, passing the limit was not always enough
# Active calls of the source: *; nt = not tested or not shown; + = active, no number. Sampled rows, rich in hits. Any-hit rate of the full collection: about 3.1%.
SMILES,SARS 3CLpro inh,Mtb FBA inh,Mtb BioA inh,GDH-TPI inh,FadD28 FP inh
COCCNC(=O)C[C@H]1C[C@H]2c3cc(NC(=O)NC4CCCCC4)ccc3O[C@H]2[C@@H](CO)O1,nt,nt,-1,nt,nt
Cc1ccc(-c2nnc(Nc3ccc(CC(N)=O)cc3)c3ccccc23)cc1S(=O)(=O)NCC1CCCO1 (stereo not given),-4,4,nt,32*,-1
CCCNC(=O)C[C@@H]1C[C@H]2c3cc(NC(=O)C4CCOCC4)ccc3O[C@H]2[C@@H](CO)O1,nt,nt,-1,nt,nt
CCC(=O)N[C@@H]1CC[C@H](CC(=O)NCc2ccccc2OC)O[C@@H]1CO,nt,nt,-3,nt,nt
C[C@@H]1CN([C@H](C)CO)C(=O)Cc2cc(NS(C)(=O)=O)ccc2O[C@@H]1CN(C)C(=O)Nc1ccc(C(F)(F)F)cc1,nt,nt,1,nt,nt
COCC(=O)Nc1ccc2c(c1)OC[C@@H](C)N(Cc1ccccc1F)C[C@@H](C)[C@H](OC)CN(C)C2=O,nt,nt,3,nt,nt
Cc1oc2c(CN3CCCC(C)C3)c(O)ccc2c(=O)c1-c1ccccc1 (stereo not given),-1,136*,1,28,0
C=CCc1c(C)nc(C)nc1N/N=C/c1ccc(N(C)C)cc1,3,13,1,50*,-1
O=C(NCc1ccccc1CN1CCOCC1)c1ccc(-n2cccn2)cc1,nt,4,-1,10,0
O=C(O)c1ccc(N/N=C2/CCCc3ccccc32)cc1,5,2,nt,79*,3
COc1cc(/C=N/N=C2/NC(=O)C(Cc3ccc(F)cc3)S2)ccc1O (stereo not given),-2,3,nt,42*,4
Cc1ccccc1NC(=O)C1CC(Cl)=CCC1C(=O)O (stereo not given),0,-1,0,-5,0
CN1C(=O)c2cc(NC(=O)c3cscn3)ccc2OC[C@@H]2O[C@@H](CC(=O)N3CCCCC3)CC[C@H]21,nt,nt,-1,nt,nt
COc1ccc(C2=NN(C(=O)CCC(=O)O)C(c3cccs3)C2)cc1 (stereo not given),2,7,nt,5,-3
CNC(=O)/C(C#N)=C/c1c(N2CC(C)OC(C)C2)nc2ccccn2c1=O (stereo not given),6,124*,nt,12,-2
CN(C)c1ccc(NC(=O)Nc2ccc3c(c2)c(=O)n(C)n3Cc2ccccc2)cc1,nt,2,0,8,-4
Cc1nc(Cl)cc(N/N=C/c2ccc(O)cc2)n1,-5,-1,-2,35*,1
COc1cc(N)c2ncccc2c1Cl,nt,46*,-1,12,0
C[C@@H]1CN([C@H](C)CO)C(=O)c2cc(NS(C)(=O)=O)ccc2O[C@@H](C)CCCCO[C@@H]1CN(C)S(C)(=O)=O,nt,nt,-2,nt,nt
COCC(C)OC(=O)c1c(N)n(-c2ccc(OC)c(OC)c2)c2nc3ccccc3nc12 (stereo not given),0,nt,nt,nt,nt
CN(C)N=Nc1nc2c(c(=O)n(C)c(=O)n2C)n1CC1CO1 (stereo not given),0,-2,-1,35*,1
Cc1noc(C)c1NC(=O)Nc1ccc2c(c1)CC(=O)N([C@H](C)CO)C[C@H](C)[C@@H](CN(C)Cc1ccc3c(c1)OCO3)O2,nt,nt,1,nt,nt
Oc1ccc(C=Nc2ccc3ncccc3c2)c(O)c1,3,nt,nt,nt,nt
NC(=O)Cn1c(O)c(N=NC(=O)CNC(=O)/C=C/c2ccccc2)c2ccccc21,2,2,-2,37*,-1
C/C=C/c1cnc2c(c1)C(=O)N([C@@H](C)CO)C[C@H](C)[C@@H](CN(C)S(=O)(=O)c1ccc(OC)cc1)O2,nt,nt,-2,nt,nt
SMILES,SARS 3CLpro inh,Mtb FBA inh,Mtb BioA inh,GDH-TPI inh,FadD28 FP inh
Cn1c2ccccc2c2cc(/C=N/NC(=O)c3ccc(N)cc3)ccc21,-18,15,-1,36*,-2
CN(C)c1ccc(/C=N/NC(=O)CNC(=O)c2ccncc2)cc1,1,5,-1,33*,-2
CCOC(=O)c1ccc(-n2c(CN3CCC(C(N)=O)CC3)nc3ccc([N+](=O)[O-])cc3c2=O)cc1,4,0,-1,14,-3
COc1cc(/C=C2/S/C(=N/S(=O)(=O)Cc3ccccc3)NC2=O)c([N+](=O)[O-])cc1OC,0,-3,0,34*,4
COc1cc2c(cc1OC)C(c1cc3cc4c(cc3[nH]c1=O)OCO4)N(C(=O)C1CC1)CC2 (stereo not given),6,11,-1,38*,-3
COc1ccc(C2C=C(C)Nc3nc(SC)nn32)cc1 (stereo not given),0,149*,6,20,-1
O=C(/C=C/c1cccs1)Nc1cccnc1,2,-3,nt,32*,-2
COc1cccc(N2CCN(C(=O)c3cc4c(s3)-c3ccccc3OC4)CC2)c1,-3,5,-2,9,-4
COc1ccc(CCNc2oc(-c3ccccc3OC)nc2C#N)cc1,5,+,1,18,-3
COc1cc(/C=N/N=C2/NC(=O)C(c3ccccc3)S2)ccc1O (stereo not given),-2,-4,0,54*,-1
Cc1oc2c(CN3CCCCC3)c(O)ccc2c(=O)c1-c1ccc(Cl)cc1,-1,113*,5,12,nt
CO[C@H]1CN(C)C(=O)c2cc(NC(C)=O)ccc2OC[C@@H](C)N(CC2CC2)C[C@@H]1C,nt,nt,0,nt,nt
COc1ccc(C2NC(=O)NC3=C2CCc2ccccc23)cc1 (stereo not given),-1,34*,4,11,2
CCOc1cc(C=C2C(=O)NC(=S)NC2=O)ccc1O,nt,1,0,34*,2
CN(C)CC(=O)Nc1ccc2c(c1)[C@@H]1C[C@H](CC(=O)NCCc3ccccc3)O[C@@H](CO)[C@@H]1O2,nt,nt,0,nt,nt
CO[C@H]1CN(C)C(=O)c2ccc(NC(=O)c3cc(C)on3)cc2OC[C@@H](C)N(C(C)=O)C[C@H]1C,nt,nt,0,nt,nt
O=C1NC(=O)/C(=C/c2ccc(-c3cccc([N+](=O)[O-])c3)o2)S1,8,2,-2,17,-1
Nc1nonc1-n1nnc(C(=O)N/N=C/c2cccs2)c1-c1ccc2c(c1)OCO2,-3,2,-5,39*,-1
CC(/C=N/NC(=O)Cc1cccn1C)=C\c1ccco1,6,-2,0,40*,1
C[C@@H]1CN([C@@H](C)CO)C(=O)Cc2cc(NS(=O)(=O)c3cn(C)cn3)ccc2O[C@H]1CN(C)CC1CCCCC1,nt,nt,1,nt,nt
COc1ccc(S(=O)(=O)N2CCCCN3[C@H](CO)[C@@H](c4ccc(C#CC5CC5)cc4)[C@@H]3C2)cc1,nt,nt,-1,nt,nt
O=C(Cc1ccccc1)N/N=C/c1ccc2cccc(O)c2n1,7,2,nt,12,1
CC(C)NC(=O)Nc1ccc2c(c1)C(=O)N([C@H](C)CO)C[C@@H](C)[C@@H](CN(C)Cc1ccc(-c3ccccc3)cc1)O2,nt,nt,-2,nt,nt
C[C@H](CO)N1C[C@H](C)[C@@H](CN(C)Cc2cccnc2)Oc2ncc(C#Cc3cccnc3)cc2C1=O,nt,nt,5,nt,nt
CSC1=NCCN1S(=O)(=O)c1ccc2ccccc2c1,-2,0,nt,5,-3
CNc1cncc(-c2cccc(O)c2)n1,nt,200*,-2,25,1

# Bioassay records: PubChem, several laboratories
